Measured values reported in PubChem BioAssay AID1508600 (Functional Genomics Laboratory (NCATS/FGL), 2020).
Out of some 53,000 sequences screened, about 3,700 (7%) were called active. Shown is part of a subset that was picked to be rich in actives. Unmarked numbers belong to inactive results.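 The calls were made as follows: active = gene knockdowns whose robust z-score for IL-1 alpha signal is at least 2 or at most -2, so actives lie on both sides; inactive = the rest.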

Assay: Components of the Cytosolic LPS Sensing Pathway: Gene Identification via Genome-wide siRNA Screen;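 also: robust z of the log signal after scaling to non-targeting control siRNA wells of the plate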
Conditions: RAW264.7 macrophages, IL-1a HTRF, actives lie on both sides, screened at 100 nM (by protocol), cells primed 5 h with Pam3CSK4 first
Method in brief: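 IL-1a HTRF of supernatants after 24 hour LipidA transfection of Pam3CSK4-primed (5 hours) RAW264.7 cells, 48h post-siRNA transfection (100 nM). Scores: percent of plate negative-control median, then log-based robust z-score.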
In the case of GGUCUAUGAGAUGUUUUCUTT against Cyp2a4, the z-score is reported as 2.78 (active).
In the case of GGAACAGCAGUUUUUGUUUTT against Rnf44, the z-score is reported as 0.097.
GGCGGCCUUAGUAGAUAUCTT against Acsl4 gave a z-score of 0.677.
Sequence GGAACACCACCUUAGAGAUTT against Hnrnpa2b1 has a z-score of 1.52.
GGAAAGAAGAAGAGUCUAATT against Nucb2 showed a z-score of 0.994.
CCAAUGAGUUAAUCACCUUTT against Olfr1135 gave a z-score of 0.587.
For “GGAAGAAGACUCAGAAAGUTT against Prkag2”, the z-score was 1.43.
In the case of GGCCAUAGUCCUGUUCACCTT against Nr2f2, the z-score is reported as 0.492.
In the case of GAUUCUUGUCGCUCAUAGCTT against Vmn1r52, the z-score is reported as -0.535.
In the case of GGAUCUCUUAGGUAUCUUATT against Nlrp14, the z-score is reported as 1.45.
For GGAUAUGACUAGGUGAAUUTT against Ebf3, the z-score was -1.04.
GGAGCACUUGUGGAUCAAUTT against Efhd1 showed a z-score of 1.03.
With GGACAGCUGGACCUAAAGGTT against Slco4a1 the z-score was -0.417.
In the case of GGCUUGGUGAGCUACCUACTT against Wdr62, the z-score is reported as -0.839.
Sequence GGAUGCUUACGGGAGACGATT against Tmem9 has a z-score of -0.595.
GGCCUUCUAUUUUGUCAAUTT against Limd1 showed a z-score of 0.403.
GGACAAAGAUAAUGGAAAATT against Erlec1 showed a z-score of 0.353.
For GGUGAAAGACCAUUUAUUUTT against Zxdc, the z-score was 0.657.
With GCAUCUCCCUUAUGUCUGUTT against Nubp2 the z-score was 2.12 (active).
For GCUUAACUAGUAUCCUAUGTT against Tas2r135, the z-score was -0.228.
“GGUUGGAUUAUUAGGAAUUTT against Dnah5” showed a z-score of 0.0387.
With GGACUGAGGAGAGCAAUAUTT against Cts6 the z-score was -1.29.
CCUUGGCCAAUCUCCACAATT against Ptpmt1 showed a z-score of -0.485.
With GGAGUACAGCAUCUCAGCATT against Cacng1 the z-score was -2.17 (active).
GGACAAACAAGUGAAAUACTT against Morf4l1 gave a z-score of 0.209.
For “GGAAUAUGACUUCAAGAUGTT against Lmnb2”, the z-score was 4.28 (active).
GGAAAAAUAGGUCGAAUGATT against Arntl gave a z-score of 0.229.
In the case of GGAUUAGGAAAGAGAGAACTT against 4930519G04Rik, the z-score is reported as -1.43.
With CCAUCUGAUUAAUGGCUUCTT against Tm7sf2 the z-score was 1.03.
Sequence GGAGAAAUUCUUCAAUGAGTT against Syt2 has a z-score of -0.19.
Work on GGACCUCACAAGUGUUUAUTT against Pola1 yielded a z-score of -0.837.
In the case of GGGCUGUCUAAGAAUGCAATT against Nlrp14, the z-score is reported as -2.08 (active).
For “GCAAAAACCUAUAGGAAAATT against Srpk2”, the z-score was 2.27 (active).
GGGCAACACAGGACAUCUATT against Amot gave a z-score of -0.35.
Work on CCUGUGUCAAUCCUGUGCATT against Ifitm7 yielded a z-score of 0.0113.
With GGUGAUCUAGAAACAACCCTT against Tmco5 the z-score was 0.243.
In the case of GGAUCUUACUAUCACCAGCTT against Foxf1, the z-score is reported as 1.99.
With GGUGCCCAUAAUAGCCAUCTT against Polr2c the z-score was -1.02.
With GGAUAAGAAACACAAGAAGTT against Srrm1 the z-score was 2.04 (active).
Work on GGGCUAGCCUAGAUAAAAATT against Sltm yielded a z-score of -1.38.
For GGAAUUGGAUGUGAGCAACTT against Vasn, the z-score was 0.586.
Work on GGGCUGUUCUACUUAGUUATT against N6amt1 yielded a z-score of 0.573.
Work on CCCGAAGAGCAAAAAAGAUTT against 1110004F10Rik yielded a z-score of -1.5.
Sequence GGAAUCUAGAAGAAUCAUUTT against Gnao1 has a z-score of -0.42.
In the case of GCCAUAUAUCUGCUAUCAUTT against Clvs2, the z-score is reported as 2.34 (active).
Sequence GGAGAAGAAGGUUCUUGCCTT against Hoxb13 has a z-score of -1.03.
GGAUUCACUGUUUUAUUCUTT against Fap showed a z-score of 0.282.
In the case of GGGUGUCUUACACCUUACATT against Sertad2, the z-score is reported as -1.48.
For “GGAGGUGAAGCUUCGAAUGTT against Slc25a10”, the z-score was 0.052.
With CCUGGUAUCCAAGAGGAAGTT against Myt1 the z-score was 2.52 (active).
Sequence GGUGGAUAAAGCUUAAAUATT against V1rg10 has a z-score of -0.258.
For GCAAGGAUCCACGCUUUUCTT against Ckmt2, the z-score was 1.34.
Sequence GCUCGAAUGUGUAAAGACGTT against Csnk1e has a z-score of 0.982.
GGUUUUGGACCAGAUGAGCTT against Abi3 showed a z-score of 0.0276.
Work on CGUGACUAUUCUGAUAAGUTT against Arl15 yielded a z-score of 0.134.
Sequence GACCCUUUUCACCAAGACATT against Tecr has a z-score of 0.989.
GGCUUCCAAAACAAAUCAATT against Rgn gave a z-score of 0.857.
For GCAAUCAUUGAAUCCACUCTT against Spag9, the z-score was 2.16 (active).
In the case of GGAUGGUCACGGAAGUUCUTT against Lmf2, the z-score is reported as 2.36 (active).
With GCAGCAUGCCUGAAUAUUUTT against Prcp the z-score was 0.172.
GGUCGAAGUAUUGGAAAAUTT against Hesx1 showed a z-score of -1.71.
For GCAGAUCUUGUGAUUAAUGTT against Ildr1, the z-score was 0.882.
Sequence GCAGAAAGAAACGUAAAUGTT against Dhx57 has a z-score of 0.464.
With CCUUAACAUGUUUCAUCUATT against Sap30 the z-score was 0.584.
With GGCUGAUGGAAGAAUAUGATT against Actn2 the z-score was -2.2 (active).
For GCCUGAAUAUUGCUAUCACTT against Gpr107, the z-score was 2.35 (active).
For CUCUCGAACAAUCAACCACTT against Olfr315, the z-score was 2.05 (active).
For GGUGCAAUCAGGUAUUUCATT against Olfr917, the z-score was -2.26 (active).
